Legend:
Experiment in all cases: DAPPL (digital affinity profiling via proximity ligation, sequencing); 10 mM Tris-HCl pH 7.5, 50 mM NaCl, 1 mM DTT, 4% glycerol, room temperature, 30 min; GST-TFs on glutathione beads, 16-mer random dsDNA library, 0.1% formaldehyde crosslink after washing; high values mean tight binding
Details in all cases: protein: recombinant; tags: N-terminal GST; dsDNA, one strand shown
[1] = target: T1, ELK1 (Homo sapiens, UniProt P19419 1-428)
T1 sequence: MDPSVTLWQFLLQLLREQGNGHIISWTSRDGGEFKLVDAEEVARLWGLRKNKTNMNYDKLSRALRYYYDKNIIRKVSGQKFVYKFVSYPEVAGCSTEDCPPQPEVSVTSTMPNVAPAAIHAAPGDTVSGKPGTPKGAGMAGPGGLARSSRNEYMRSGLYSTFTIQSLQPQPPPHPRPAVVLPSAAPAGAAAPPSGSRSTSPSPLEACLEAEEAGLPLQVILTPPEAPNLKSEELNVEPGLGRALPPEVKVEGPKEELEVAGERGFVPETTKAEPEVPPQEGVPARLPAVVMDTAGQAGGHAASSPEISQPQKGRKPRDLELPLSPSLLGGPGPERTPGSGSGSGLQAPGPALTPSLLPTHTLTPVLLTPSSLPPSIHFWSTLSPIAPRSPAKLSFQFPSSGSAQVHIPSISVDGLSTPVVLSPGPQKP
Method in brief: (§1)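 Pools were built from human transcription factors expressed in yeast as GST fusions, captured on glutathione beads and DNA-barcoded, along with a tag-only sample. Incubation with 200 nmole of a 16-mer random double-stranded DNA library lasted 30 min at room temperature in Tris/NaCl/DTT/glycerol buffer, and was followed by washing, 0.1% formaldehyde crosslinking, proximity ligation, PCR amplification and Illumina NextSeq500 sequencing. Binding signal is the quotient of each hexamer's read frequency for a factor and its frequency for the tag-only sample.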

[2] = target: T2, GABPA (Homo sapiens, UniProt Q06546 1-454)
T2 sequence: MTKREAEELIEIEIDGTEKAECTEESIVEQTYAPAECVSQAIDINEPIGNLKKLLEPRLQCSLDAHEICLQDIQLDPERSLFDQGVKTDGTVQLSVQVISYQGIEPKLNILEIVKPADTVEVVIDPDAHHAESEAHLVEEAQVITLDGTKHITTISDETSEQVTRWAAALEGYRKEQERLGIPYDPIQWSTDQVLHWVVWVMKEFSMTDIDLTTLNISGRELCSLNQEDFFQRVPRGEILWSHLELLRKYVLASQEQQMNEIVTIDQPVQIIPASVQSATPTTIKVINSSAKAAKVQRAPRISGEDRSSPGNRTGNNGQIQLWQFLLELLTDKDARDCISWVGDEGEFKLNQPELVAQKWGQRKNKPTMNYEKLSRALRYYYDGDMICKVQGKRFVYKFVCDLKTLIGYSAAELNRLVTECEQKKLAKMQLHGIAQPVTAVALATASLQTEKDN
Method in brief: as §1

[3] = target: T3, ERG (Homo sapiens, UniProt P11308 1-479)
T3 sequence: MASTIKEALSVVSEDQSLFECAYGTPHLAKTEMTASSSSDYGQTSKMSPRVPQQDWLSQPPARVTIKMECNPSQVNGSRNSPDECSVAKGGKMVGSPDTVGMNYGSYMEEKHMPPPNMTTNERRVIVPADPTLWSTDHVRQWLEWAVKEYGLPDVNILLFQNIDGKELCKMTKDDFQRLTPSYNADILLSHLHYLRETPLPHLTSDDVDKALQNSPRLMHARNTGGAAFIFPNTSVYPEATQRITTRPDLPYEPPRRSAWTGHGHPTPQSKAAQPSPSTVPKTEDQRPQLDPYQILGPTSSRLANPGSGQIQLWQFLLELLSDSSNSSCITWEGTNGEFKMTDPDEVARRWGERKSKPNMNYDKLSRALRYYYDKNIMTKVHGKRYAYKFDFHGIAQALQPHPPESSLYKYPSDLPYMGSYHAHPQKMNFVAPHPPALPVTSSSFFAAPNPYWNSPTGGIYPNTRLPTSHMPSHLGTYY
Method in brief: as §1

[4] = target: ELF1 (Homo sapiens, UniProt P32519 1-619)
ELF1, sequence (P32519 whole entry): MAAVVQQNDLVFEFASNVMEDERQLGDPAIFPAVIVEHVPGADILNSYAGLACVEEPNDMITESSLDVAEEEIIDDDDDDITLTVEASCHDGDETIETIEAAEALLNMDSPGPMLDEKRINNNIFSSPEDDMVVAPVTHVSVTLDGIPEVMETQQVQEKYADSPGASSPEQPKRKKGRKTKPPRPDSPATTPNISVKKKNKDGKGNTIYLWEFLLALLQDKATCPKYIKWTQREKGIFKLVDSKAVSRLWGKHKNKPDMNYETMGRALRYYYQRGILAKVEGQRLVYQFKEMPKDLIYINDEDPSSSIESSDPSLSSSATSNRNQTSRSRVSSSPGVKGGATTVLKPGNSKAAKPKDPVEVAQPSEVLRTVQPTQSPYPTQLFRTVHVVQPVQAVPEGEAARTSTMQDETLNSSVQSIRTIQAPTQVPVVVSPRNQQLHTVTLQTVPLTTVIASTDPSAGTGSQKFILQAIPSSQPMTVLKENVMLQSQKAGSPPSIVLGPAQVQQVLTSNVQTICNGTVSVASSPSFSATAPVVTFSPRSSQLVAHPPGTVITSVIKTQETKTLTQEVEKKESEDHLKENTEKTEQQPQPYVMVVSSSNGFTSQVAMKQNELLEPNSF
Method in brief: as §1

[5] = target: T4, EHF (Homo sapiens, UniProt Q9NZC4 1-300)
T4 sequence: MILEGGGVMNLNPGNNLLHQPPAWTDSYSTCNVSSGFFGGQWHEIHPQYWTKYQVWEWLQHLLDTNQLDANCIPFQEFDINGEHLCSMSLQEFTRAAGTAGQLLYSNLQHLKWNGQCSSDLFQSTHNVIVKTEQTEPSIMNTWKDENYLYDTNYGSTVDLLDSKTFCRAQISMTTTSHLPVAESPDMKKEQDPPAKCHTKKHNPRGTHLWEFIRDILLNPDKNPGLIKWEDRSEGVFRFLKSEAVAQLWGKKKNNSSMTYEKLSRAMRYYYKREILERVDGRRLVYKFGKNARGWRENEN
Method in brief: as §1

[6] = target: SPIB (Homo sapiens, UniProt Q01892 1-262)
SPIB, sequence (Q01892 whole entry): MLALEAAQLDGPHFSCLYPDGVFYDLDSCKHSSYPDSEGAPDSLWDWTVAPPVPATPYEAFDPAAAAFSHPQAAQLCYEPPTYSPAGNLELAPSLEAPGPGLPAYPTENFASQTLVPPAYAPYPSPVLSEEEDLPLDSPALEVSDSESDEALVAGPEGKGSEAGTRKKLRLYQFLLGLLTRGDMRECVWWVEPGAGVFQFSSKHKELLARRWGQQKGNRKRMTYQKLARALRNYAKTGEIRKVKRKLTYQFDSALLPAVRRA
Method in brief: as §1

[7] = target: T5, FEV (Homo sapiens, UniProt Q99581 1-238)
T5 sequence: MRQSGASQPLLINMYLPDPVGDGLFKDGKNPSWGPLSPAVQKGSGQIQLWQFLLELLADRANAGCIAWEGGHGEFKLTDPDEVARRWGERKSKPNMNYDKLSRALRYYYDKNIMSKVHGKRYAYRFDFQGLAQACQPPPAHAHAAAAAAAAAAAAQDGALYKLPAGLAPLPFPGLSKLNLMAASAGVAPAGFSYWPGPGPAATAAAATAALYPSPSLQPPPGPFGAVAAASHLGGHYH
Method in brief: as §1

[8] = target: ETV5 (Homo sapiens, UniProt P41161 1-510)
ETV5, sequence (P41161 whole entry): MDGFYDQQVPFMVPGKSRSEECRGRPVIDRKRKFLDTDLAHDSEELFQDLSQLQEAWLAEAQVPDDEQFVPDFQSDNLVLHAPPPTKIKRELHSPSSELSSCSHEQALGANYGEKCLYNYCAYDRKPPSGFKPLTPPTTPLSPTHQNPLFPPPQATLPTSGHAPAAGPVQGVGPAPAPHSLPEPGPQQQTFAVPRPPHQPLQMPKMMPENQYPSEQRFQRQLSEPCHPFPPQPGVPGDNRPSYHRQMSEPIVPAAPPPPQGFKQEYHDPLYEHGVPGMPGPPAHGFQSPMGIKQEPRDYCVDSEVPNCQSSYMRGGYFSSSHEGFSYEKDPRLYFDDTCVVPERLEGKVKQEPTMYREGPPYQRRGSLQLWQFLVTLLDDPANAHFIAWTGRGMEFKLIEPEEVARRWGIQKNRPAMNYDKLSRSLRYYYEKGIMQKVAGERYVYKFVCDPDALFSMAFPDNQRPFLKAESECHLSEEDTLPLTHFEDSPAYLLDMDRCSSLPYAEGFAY
Method in brief: as §1

[9] = target: ELF4 (Homo sapiens, UniProt Q99607 1-663)
ELF4, sequence (Q99607 whole entry): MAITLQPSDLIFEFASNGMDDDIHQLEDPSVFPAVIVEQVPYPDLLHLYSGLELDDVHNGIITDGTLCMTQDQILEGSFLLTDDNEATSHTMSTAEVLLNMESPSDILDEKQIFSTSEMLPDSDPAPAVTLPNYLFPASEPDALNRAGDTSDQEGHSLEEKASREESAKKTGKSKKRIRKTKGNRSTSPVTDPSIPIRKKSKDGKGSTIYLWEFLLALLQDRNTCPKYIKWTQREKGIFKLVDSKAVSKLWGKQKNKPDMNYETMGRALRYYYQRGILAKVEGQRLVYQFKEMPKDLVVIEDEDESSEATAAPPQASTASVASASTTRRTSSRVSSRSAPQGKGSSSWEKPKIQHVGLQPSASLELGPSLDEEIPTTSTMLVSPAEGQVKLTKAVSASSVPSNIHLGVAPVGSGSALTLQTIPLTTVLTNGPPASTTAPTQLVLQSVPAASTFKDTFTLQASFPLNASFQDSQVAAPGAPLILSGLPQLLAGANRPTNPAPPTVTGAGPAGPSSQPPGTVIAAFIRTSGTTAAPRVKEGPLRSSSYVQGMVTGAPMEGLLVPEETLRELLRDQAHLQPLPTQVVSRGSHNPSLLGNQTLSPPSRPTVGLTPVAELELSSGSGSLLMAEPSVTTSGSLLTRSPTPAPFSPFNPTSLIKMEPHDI
Method in brief: as §1

[10] = target: T6, ELK4 (Homo sapiens, UniProt P28324-2 1-405)
T6 sequence: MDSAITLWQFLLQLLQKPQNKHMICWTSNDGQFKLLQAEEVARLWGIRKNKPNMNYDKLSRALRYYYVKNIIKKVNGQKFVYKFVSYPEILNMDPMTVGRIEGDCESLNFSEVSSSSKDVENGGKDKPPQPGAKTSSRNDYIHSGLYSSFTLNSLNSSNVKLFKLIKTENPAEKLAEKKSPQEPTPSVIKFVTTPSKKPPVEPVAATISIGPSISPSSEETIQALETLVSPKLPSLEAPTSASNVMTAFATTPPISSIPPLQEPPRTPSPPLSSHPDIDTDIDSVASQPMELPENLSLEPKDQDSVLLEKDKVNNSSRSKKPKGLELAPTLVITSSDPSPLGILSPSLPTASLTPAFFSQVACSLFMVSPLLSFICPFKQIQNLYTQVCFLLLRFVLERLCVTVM
Method in brief: as §1

[11] = target: T7, ELF3 (Homo sapiens, UniProt P78545 1-371)
T7 sequence: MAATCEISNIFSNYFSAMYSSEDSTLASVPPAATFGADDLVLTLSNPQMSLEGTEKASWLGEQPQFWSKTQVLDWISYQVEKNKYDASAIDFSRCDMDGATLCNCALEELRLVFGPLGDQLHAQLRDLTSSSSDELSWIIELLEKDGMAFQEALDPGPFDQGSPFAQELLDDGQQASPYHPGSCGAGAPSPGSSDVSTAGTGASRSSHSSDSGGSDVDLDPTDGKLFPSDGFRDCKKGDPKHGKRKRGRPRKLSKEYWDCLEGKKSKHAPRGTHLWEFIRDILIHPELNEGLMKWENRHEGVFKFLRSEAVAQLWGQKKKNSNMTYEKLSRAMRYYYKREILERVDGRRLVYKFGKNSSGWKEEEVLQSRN
Method in brief: as §1

[12] = target: ETV1 (Homo sapiens, UniProt P50549 1-477)
ETV1, sequence (P50549 whole entry): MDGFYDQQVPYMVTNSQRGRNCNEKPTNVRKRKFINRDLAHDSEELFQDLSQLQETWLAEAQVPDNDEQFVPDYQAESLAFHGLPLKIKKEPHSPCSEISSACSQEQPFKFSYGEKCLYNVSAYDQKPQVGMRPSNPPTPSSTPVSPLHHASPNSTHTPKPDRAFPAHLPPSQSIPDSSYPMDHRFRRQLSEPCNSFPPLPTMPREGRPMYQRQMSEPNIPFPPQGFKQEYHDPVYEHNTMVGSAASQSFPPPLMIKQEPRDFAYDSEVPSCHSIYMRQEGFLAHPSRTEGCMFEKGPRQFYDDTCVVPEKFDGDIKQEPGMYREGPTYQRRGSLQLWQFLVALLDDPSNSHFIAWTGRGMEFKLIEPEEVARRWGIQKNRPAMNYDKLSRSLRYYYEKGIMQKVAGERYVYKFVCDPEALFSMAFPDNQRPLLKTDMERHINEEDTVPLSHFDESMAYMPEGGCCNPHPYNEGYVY
Method in brief: as §1

[13] = target: T8, ERF (Homo sapiens, UniProt P50548 1-548)
T8 sequence: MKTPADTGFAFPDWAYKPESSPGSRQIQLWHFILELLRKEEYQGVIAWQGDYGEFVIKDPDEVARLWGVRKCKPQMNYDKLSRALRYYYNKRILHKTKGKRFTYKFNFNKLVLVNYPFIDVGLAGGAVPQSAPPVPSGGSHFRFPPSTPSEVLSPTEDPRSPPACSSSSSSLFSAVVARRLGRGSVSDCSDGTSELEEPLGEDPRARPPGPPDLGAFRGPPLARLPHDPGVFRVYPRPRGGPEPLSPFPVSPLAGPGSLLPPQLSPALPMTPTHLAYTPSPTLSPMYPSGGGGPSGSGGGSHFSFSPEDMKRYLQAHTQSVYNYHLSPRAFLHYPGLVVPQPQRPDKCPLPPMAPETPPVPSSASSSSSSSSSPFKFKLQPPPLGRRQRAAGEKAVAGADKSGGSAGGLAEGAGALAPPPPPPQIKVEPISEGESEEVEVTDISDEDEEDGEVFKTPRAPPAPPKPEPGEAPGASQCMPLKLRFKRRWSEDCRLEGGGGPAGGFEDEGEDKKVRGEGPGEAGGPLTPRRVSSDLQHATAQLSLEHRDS
Method in brief: as §1

[14] = target: T9, ETV3L (Homo sapiens, UniProt Q6ZN32 1-361)
T9 sequence: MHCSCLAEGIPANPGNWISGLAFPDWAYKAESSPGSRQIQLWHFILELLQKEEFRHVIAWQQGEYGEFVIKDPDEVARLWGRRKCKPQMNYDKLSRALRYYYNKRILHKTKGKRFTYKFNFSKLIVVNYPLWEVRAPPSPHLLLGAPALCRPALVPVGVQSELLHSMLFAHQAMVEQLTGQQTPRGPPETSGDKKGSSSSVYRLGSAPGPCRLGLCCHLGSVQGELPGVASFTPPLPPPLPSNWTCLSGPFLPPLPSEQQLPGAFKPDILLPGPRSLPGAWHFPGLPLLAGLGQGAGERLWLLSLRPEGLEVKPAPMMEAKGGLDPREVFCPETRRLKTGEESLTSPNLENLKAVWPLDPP
Method in brief: as §1

[15] = target: T10, ETS2 (Homo sapiens, UniProt P15036 1-469)
T10 sequence: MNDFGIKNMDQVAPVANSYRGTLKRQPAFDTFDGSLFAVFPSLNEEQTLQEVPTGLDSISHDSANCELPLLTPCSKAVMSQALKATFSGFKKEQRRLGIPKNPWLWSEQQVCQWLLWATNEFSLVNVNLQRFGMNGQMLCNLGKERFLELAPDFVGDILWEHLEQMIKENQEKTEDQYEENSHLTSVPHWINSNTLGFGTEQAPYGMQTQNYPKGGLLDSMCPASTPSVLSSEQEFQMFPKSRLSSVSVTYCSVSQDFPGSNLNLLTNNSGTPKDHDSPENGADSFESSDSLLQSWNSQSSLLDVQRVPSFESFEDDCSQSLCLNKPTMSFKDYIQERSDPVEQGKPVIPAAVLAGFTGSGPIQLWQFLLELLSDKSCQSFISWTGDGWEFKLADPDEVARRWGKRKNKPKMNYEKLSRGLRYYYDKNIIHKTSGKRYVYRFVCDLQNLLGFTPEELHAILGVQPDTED
Method in brief: as §1

[16] = target: T11, SPDEF (Homo sapiens, UniProt O95238 1-335)
T11 sequence: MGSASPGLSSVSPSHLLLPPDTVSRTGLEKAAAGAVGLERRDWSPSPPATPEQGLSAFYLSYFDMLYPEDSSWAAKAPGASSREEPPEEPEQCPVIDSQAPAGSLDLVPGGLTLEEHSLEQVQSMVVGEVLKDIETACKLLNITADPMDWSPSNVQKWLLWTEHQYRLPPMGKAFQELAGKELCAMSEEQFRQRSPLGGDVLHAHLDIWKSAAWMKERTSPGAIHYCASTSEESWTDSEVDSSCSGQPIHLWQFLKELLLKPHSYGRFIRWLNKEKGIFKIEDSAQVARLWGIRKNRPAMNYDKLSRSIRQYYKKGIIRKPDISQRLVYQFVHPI
Method in brief: as §1

[17] = target: T12, ETV7 (Homo sapiens, UniProt Q9Y603 1-341)
T12 sequence: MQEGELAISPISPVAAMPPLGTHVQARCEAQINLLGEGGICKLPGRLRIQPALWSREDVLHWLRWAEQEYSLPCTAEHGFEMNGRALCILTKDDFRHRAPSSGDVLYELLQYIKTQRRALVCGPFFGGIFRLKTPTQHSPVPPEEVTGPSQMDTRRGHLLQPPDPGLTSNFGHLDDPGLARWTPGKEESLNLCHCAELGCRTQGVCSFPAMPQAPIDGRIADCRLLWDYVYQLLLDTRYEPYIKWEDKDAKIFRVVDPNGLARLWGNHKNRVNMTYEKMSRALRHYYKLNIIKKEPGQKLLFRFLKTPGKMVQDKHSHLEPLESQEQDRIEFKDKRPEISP
Method in brief: as §1

[18] = target: T13, ETV3 (Homo sapiens, UniProt P41162-2 1-143)
T13 sequence: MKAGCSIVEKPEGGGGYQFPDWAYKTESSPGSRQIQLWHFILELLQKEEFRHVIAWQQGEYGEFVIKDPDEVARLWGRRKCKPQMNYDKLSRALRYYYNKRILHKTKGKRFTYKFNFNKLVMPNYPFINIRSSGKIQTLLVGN
Method in brief: as §1

[19] = target: ETV6 (Homo sapiens, UniProt P41212 1-452)
ETV6, sequence (P41212 whole entry): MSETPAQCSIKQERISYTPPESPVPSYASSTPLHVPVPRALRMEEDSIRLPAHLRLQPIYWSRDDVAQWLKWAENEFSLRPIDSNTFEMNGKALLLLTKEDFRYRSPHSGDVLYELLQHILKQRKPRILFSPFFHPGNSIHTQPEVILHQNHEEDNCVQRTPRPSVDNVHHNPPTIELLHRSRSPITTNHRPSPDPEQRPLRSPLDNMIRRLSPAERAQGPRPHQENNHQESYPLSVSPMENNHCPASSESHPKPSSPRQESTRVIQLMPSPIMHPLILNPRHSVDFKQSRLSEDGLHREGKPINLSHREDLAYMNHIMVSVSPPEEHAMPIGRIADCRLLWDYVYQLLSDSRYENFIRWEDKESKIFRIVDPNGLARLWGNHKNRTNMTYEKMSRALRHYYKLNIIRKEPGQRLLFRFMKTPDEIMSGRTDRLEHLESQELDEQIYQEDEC
Method in brief: as §1

GTTGTT was tested, and the binding signal [1] was 1.12 fold enrichment (6-mer frequency, TF over GST control), the binding signal [2] was 1.04 fold enrichment (6-mer frequency, TF over GST control) and the binding signal [3] was 1.02 fold enrichment (6-mer frequency, TF over GST control). The binding signal [4] was 1.09 fold enrichment (6-mer frequency, TF over GST control), the binding signal [5] was 1.12 fold enrichment (6-mer frequency, TF over GST control) and the binding signal [6] was 1.22 fold enrichment (6-mer frequency, TF over GST control). The binding signal [7] was 1.1 fold enrichment (6-mer frequency, TF over GST control), the binding signal [8] was 1.02 fold enrichment (6-mer frequency, TF over GST control) and the binding signal [9] was 1.04 fold enrichment (6-mer frequency, TF over GST control). The binding signal [10] was 1.33 fold enrichment (6-mer frequency, TF over GST control), the binding signal [11] was 1.13 fold enrichment (6-mer frequency, TF over GST control) and the binding signal [12] was 1.14 fold enrichment (6-mer frequency, TF over GST control). For the same sequence, the binding signal [13] was 1.06 fold enrichment (6-mer frequency, TF over GST control), the binding signal [14] was 1.14 fold enrichment (6-mer frequency, TF over GST control) and the binding signal [15] was 1.06 fold enrichment (6-mer frequency, TF over GST control). For the same sequence, the binding signal [16] was 1.12 fold enrichment (6-mer frequency, TF over GST control), the binding signal [17] was 1.25 fold enrichment (6-mer frequency, TF over GST control) and the binding signal [18] was 1.11 fold enrichment (6-mer frequency, TF over GST control). The binding signal [19] was 1.09 fold enrichment (6-mer frequency, TF over GST control).

— paper PMC7862700, “An all-to-all approach to the identification of sequence-specific readers for epigenetic DNA modifications on cytosine”
